From PubChem BioAssay (NCI) come the findings set out here.

Test systems include NCI-H23 lung; NCI-H226 lung; NCI-H322M lung; HOP-62 NSCLC; NCI-H460 lung; NCI-H522 lung; A549/ATCC NSCLC; 786-0 renal; COLO 205 colon; DU-145 prostate; K-562 leukemia; MALME-3M melanoma; MDA-MB-231 breast; RXF 393 renal; SF-268 CNS; SF-295 CNS; SF-539 CNS; UACC-257 melanoma; M14 melanoma.
Holding throughout (test): NCI-60 one-dose screen, 48 h (100 = growth as untreated, 0 = no growth, -100 = all killed)
What all share (conditions): 10 µM

Molecules are shown by their SMILES. Compounds without any hit were thinned out: in the full panel of roughly 83,000, 20% have a hit.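 Cell lines were cultured in 96-well plates, exposed to a single compound concentration, and assessed for percent growth 48 hours later.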 A number with no mark means an inactive call. Activity calls are given as the source filed them. How the source made its calls: active means growth percent below 10; inactive means the rest.

Take `COc1ccc([C@H]2C(C(=O)c3ccc(Cl)cc3)C3(N[C@@H]2c2ccccc2)C(=O)Nc2ccc(Br)cc23)cc1` (stereo partly specified): the growth with NCI-H23 lung was -47.4% (active); with NCI-H226 lung, -42.5% (active); in the assay with NCI-H322M lung, 21.6%; with HOP-62 NSCLC, -8.82% (active); in the assay with NCI-H460 lung it was -44.4% (active); in the assay with NCI-H522 lung it was 6.07% (active). In addition, the growth with A549/ATCC NSCLC is 17.3%; with 786-0 renal, -17.5% (active); with COLO 205 colon, -92% (active); in the assay with DU-145 prostate it was 17%; with K-562 leukemia, 5.88% (active); in the assay with MALME-3M melanoma, -7.99% (active). For the same molecule, the growth in the assay with MDA-MB-231 breast was -58.3% (active); in the assay with RXF 393 renal, -72.9% (active); in the assay on SF-268 CNS, 18.9%; in the assay on SF-295 CNS, -60.2% (active); with SF-539 CNS, -21.5% (active); in the assay with UACC-257 melanoma, 17%. In addition, the growth in the assay on M14 melanoma is 16.1%.

Turning to `CS(=O)(=O)Nc1ccc(-c2ccc3c(c2)ncn3-c2ccc(NC(=O)Nc3ccc(Br)cc3)cc2)cc1`, the growth in the assay with NCI-H23 lung is 3.9% (active); in the assay on NCI-H226 lung, 9.71% (active); with NCI-H322M lung it was 15.3%; in the assay with HOP-62 NSCLC, -3.22% (active); in the assay with NCI-H460 lung it was 2.98% (active); in the assay with NCI-H522 lung, -23.4% (active). Besides, the growth was 12.1% in the assay with A549/ATCC NSCLC; -13.6% (active) with 786-0 renal; -27.9% (active) with COLO 205 colon; 29.8% with DU-145 prostate; 4.89% (active) in the assay with K-562 leukemia; -20.2% (active) in the assay on MALME-3M melanoma. In addition, the growth in the assay on MDA-MB-231 breast is 13.6%; in the assay on RXF 393 renal, -16.8% (active); with SF-268 CNS, 26.4%; in the assay on SF-295 CNS it was -38.3% (active); in the assay on SF-539 CNS, -34.5% (active); in the assay on UACC-257 melanoma it was -16.9% (active). Further, the growth in the assay on M14 melanoma was 4.32% (active).

On to `O=C(Nc1cccc(C(F)(F)F)c1)c1cncc(C#Cc2cnc3cccnn23)c1`, for which the growth with NCI-H23 lung was 12.7%; in the assay with NCI-H226 lung, 27.1%; with NCI-H322M lung, 71.6%; in the assay on HOP-62 NSCLC it was 33.7%; with NCI-H460 lung, 70.7%; in the assay with NCI-H522 lung, 54.9%. For the same molecule, the growth is 63% in the assay with A549/ATCC NSCLC; 40.1% in the assay on 786-0 renal; 82.3% in the assay on COLO 205 colon; 22.6% in the assay with DU-145 prostate; 8.07% (active) in the assay with K-562 leukemia; 28% in the assay on MALME-3M melanoma. The growth with MDA-MB-231 breast is 27.9%; with SF-268 CNS, 46.4%; in the assay with SF-295 CNS, 63.5%; with SF-539 CNS it was 31.9%; in the assay with UACC-257 melanoma it was 83.6%; in the assay with M14 melanoma, 35.5%.

For the molecule `Cc1noc2c(Cc3ccccc3)nn(CC(=O)N/N=C/c3ccc(Br)cc3)c(=O)c12`, the growth in the assay on NCI-H23 lung was 69.9%; in the assay on NCI-H226 lung it was 32.5%; in the assay with NCI-H322M lung, 102%; in the assay with HOP-62 NSCLC, 43.3%; in the assay with NCI-H460 lung, 13.1%; with NCI-H522 lung, 74.4%. Further, the growth is 18.1% in the assay with A549/ATCC NSCLC; -24.9% (active) with 786-0 renal; 39.7% in the assay on COLO 205 colon; 61.1% in the assay on DU-145 prostate; 87.2% in the assay on K-562 leukemia; 64.9% with MALME-3M melanoma. The growth was 20.6% in the assay with MDA-MB-231 breast; 75.5% in the assay on SF-268 CNS; 50.6% in the assay on SF-295 CNS; 74.4% in the assay with SF-539 CNS; 101% in the assay with UACC-257 melanoma; 101% in the assay on M14 melanoma.

Take `COc1ccc2[nH]c(O)c(N=NC(=O)COc3ccc(NC(=O)Nc4ccc(Cl)c(Cl)c4)cc3)c2c1`: the growth in the assay with NCI-H23 lung is -80.4% (active); in the assay with NCI-H226 lung, -75.6% (active); in the assay with NCI-H322M lung, 16.6%; in the assay with HOP-62 NSCLC it was -36% (active); in the assay with NCI-H460 lung, 15.5%; in the assay with NCI-H522 lung, -90% (active). Also, the growth in the assay with A549/ATCC NSCLC is -54.5% (active); with 786-0 renal, -33.2% (active); in the assay with DU-145 prostate, -60.3% (active); in the assay on MALME-3M melanoma, -79.6% (active); in the assay on MDA-MB-231 breast, -89.7% (active); in the assay with RXF 393 renal, -87.5% (active). Also, the growth in the assay with SF-268 CNS was 64.1%; in the assay on SF-295 CNS it was -45.5% (active); in the assay on SF-539 CNS, -97.5% (active); in the assay with UACC-257 melanoma, 11.3%; in the assay on M14 melanoma, -42.2% (active).

Consider `Nc1cc(-c2cccc(C(=O)NCc3ccc4c(c3)OCO4)c2)ccn1`, for which the growth with NCI-H23 lung was 88%; with NCI-H226 lung, 87.3%; with NCI-H322M lung it was 111%; in the assay with HOP-62 NSCLC it was 93.6%; with NCI-H460 lung, 111%; with NCI-H522 lung, 84.4%. The growth was 99.2% in the assay on A549/ATCC NSCLC; 96.7% with 786-0 renal; 131% in the assay with COLO 205 colon; 101% with DU-145 prostate; 74.4% with K-562 leukemia; 99.3% in the assay on MALME-3M melanoma. Besides, the growth is 102% in the assay with MDA-MB-231 breast; 91.5% in the assay with SF-268 CNS; 90.7% in the assay on SF-295 CNS; 93% with SF-539 CNS; 106% in the assay on UACC-257 melanoma.

Regarding `Cc1cc(=O)oc2cc(OCCCCOc3ccc(/C=C/C(=O)Nc4ccccc4[N+](=O)[O-])cc3)ccc12`, the growth with NCI-H23 lung was 98.8%; in the assay with NCI-H226 lung it was 127%; in the assay with NCI-H322M lung it was 99.6%; in the assay on HOP-62 NSCLC it was 109%; in the assay with NCI-H460 lung, 119%; in the assay with NCI-H522 lung, 105%. The growth in the assay on A549/ATCC NSCLC is 106%; with 786-0 renal it was 111%; in the assay with COLO 205 colon, 124%; in the assay with DU-145 prostate, 102%; in the assay with K-562 leukemia it was 102%; in the assay with MALME-3M melanoma it was 101%. Also, the growth is 102% with MDA-MB-231 breast; 120% in the assay with SF-268 CNS; 99.8% in the assay on SF-295 CNS; 98.8% in the assay on SF-539 CNS; 111% in the assay on UACC-257 melanoma; 112% in the assay on M14 melanoma.
